A number with no mark means an inactive call.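 How the source made its calls, unless noted: active means mean inhibition above 46.68%, the untreated control wells mean plus 3 SD; inactive means the rest.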

In assay [1] the target is Nuclear receptor coactivator 1 (Homo sapiens) (UniProt Q15788). The experiment in a line: NCOA1 GAL4-fusion reporter inhibition – cell-based, luminescence, quadruplicate, confirmation (AID 588820).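 Further: 0% = DMSO wells and 100% = gossypol 36 µM treated wells.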 Conditions: HEK293 GAL4-SRC1 luciferase reporter, at 3.6 µM, active compounds read high. (A reporter such as luciferase makes a cellular process visible.)
A short description of assay [2]: repression of VP16-driven luciferase reporter – cell-based, luminescence, high throughput, counter-screen for SRC1 inhibitor project (AID 588824; in the data active means inhibition above about 25%). Particulars: cell-based VP16 transactivation luciferase luminescence; at 3.6 µM; active compounds read high.

Nuclear receptor coactivator 1 (Homo sapiens), sequence (Q15788 whole entry, looked up, the tested form may be a part): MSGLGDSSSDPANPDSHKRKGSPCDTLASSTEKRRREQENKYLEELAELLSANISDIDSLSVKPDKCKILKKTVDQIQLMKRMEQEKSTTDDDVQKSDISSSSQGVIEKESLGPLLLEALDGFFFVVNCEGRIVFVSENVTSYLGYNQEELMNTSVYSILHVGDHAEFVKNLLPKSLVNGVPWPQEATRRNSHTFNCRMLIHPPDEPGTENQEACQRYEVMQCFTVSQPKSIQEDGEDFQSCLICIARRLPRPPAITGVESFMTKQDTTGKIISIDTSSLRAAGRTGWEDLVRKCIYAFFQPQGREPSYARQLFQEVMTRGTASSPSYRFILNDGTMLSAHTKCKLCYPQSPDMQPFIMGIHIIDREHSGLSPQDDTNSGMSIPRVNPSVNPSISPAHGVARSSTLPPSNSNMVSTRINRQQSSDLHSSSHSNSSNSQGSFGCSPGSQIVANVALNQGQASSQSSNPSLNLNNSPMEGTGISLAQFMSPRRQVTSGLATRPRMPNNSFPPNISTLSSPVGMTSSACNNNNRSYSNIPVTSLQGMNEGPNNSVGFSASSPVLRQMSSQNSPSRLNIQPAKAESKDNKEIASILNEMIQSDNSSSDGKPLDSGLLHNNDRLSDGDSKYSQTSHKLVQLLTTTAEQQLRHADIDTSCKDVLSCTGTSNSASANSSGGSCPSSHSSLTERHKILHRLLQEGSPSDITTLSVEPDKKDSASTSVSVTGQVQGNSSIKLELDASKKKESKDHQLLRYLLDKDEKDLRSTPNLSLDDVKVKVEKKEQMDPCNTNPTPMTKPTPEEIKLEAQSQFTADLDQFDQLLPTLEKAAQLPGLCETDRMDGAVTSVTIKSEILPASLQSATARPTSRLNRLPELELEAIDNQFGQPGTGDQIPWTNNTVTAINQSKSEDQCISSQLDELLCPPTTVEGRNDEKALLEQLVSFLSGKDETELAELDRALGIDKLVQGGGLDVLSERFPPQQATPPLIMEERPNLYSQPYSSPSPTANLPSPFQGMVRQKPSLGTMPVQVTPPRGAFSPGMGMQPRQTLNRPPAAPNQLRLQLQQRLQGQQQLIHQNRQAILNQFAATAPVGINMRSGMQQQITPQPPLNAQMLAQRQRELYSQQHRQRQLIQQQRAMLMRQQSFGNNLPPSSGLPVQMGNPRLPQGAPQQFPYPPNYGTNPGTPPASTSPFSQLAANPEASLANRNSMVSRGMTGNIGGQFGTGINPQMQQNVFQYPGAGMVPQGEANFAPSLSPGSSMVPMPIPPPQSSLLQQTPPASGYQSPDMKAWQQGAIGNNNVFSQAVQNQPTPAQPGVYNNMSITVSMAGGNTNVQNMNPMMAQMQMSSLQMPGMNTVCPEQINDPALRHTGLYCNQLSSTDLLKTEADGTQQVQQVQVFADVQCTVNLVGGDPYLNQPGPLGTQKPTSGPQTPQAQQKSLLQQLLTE

By inhibition is commonly meant the change of the read-out against control, counted positive when it falls. For `N#CC1(NC(=O)CSc2nnc(-c3ccccc3F)o2)CCCCC1`, the inhibition in assay [1] is -24.1%; in assay [2], -10.4%.
As to `Cc1ccccc1COc1cccc(/C=N/NC(=O)c2nnn(-c3nonc3N)c2C)c1`, the figures for the inhibition in assay [1] and in assay [2] were 7.5% and 18.5%, respectively.
`CC(=O)NC(c1cc(Cl)c2cccnc2c1O)C1CC1` (centres undefined): the inhibition in assay [1] was 30.9%; in assay [2], 8.51%.
For `Cc1cc2c(OCC(O)CNCc3ccco3)cccc2[nH]1` (centres undefined), in that order: -14.2% and -11.1%.
As for `CCSc1nnc(NC(=O)C(C)(C(F)(F)F)C(F)(F)F)s1`, the values for the inhibition in assay [1] and in assay [2] were -15.3% and 4.32%, respectively.
For `NS(=O)(=O)c1ccc(NC(=O)c2cccc3cc4ccccc4nc23)cc1`, in that order: -13.3% and 9.91%.
As to `O=C(Nc1ccc(Cc2ccncc2)cc1)c1ccc(S(=O)(=O)N2CCOCC2)cc1`, the inhibition in assay [1] is -12.7%; in assay [2] it was 9.65%.
The like results for `CC(C)(C)c1cc(C(=O)C[n+]2ccc(C(=O)NCCCO)cc2)cc(C(C)(C)C)c1O` were, in that order, -6.91% and -12.9%.
The like results for `COc1cc2cc[n+](Cc3ccc([N+](=O)[O-])cc3)cc2cc1OC` were, in that order, -2.4% and -3.17%.
The like results for `COc1ccc(Oc2nc3c(c(=O)n(C)c(=O)n3C)n2C)cc1` were, in that order, 24.8% and 16.6%.
For `COc1ccc(C(=O)N2CCN(c3ccc(NC(=O)c4cccs4)cc3)CC2)cc1`, the inhibition is 2.7% in assay [1] and -1.25% in assay [2].
The like results for `CCN(C(=O)c1cccc(S(=O)(=O)N(C)C)c1)C12CC3CC(CC(C3)C1)C2` were, in that order, 14.8% and 19.5%.

The record behind these values is PubChem BioAssay.
